SARS PLpro yeast: inhibitors of SARS-CoV papain-like protease in yeast | S. cerevisiae expressing SARS-CoV PLpro, growth rescue | Potency, µM (top dose mostly 32.9 µM), usual class: activators | hit rate 0.19% among 330,000 | AID 485353; calls by dose curve; also: nearly all actives have a fitted effect of over 55% in size
Pf growth 48h: P. falciparum growth inhibition at 48 hours (one generation); hit rate 5.9% among 310,000; Potency, µM (highest dose often 28.7 µM), actives largely listed as inhibitors; P. falciparum luciferase growth in erythrocytes, 48 h; AID 504832
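Firefly luciferase activity from engineered P. falciparum reports growth; inhibitors lower the luminescent signal. Cultures contained 2% hematocrit erythrocytes at 0.1% final parasitemia.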
RE007 growth inh: less growth of the S. pombe RE007 Vpr strain | S. pombe RE007 Vpr strain, BacTiter-Glo ATP luminescence, 24 h | Potency, µM (series often up to 92.2 µM), actives largely listed as inhibitors | hit rate 0.21% among 360,000; active = well fitted falling curve with a large enough effect; inconclusive = small, poorly fitted or top-dose-only effect; inactive = no such curve, though single readings can be large or run the other way; also: nearly all actives have a fitted effect of over 50% in size
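Fission yeast RE007 carrying one integrated HIV-1 vpr copy, seeded at OD 0.01 in PMG+AL medium with 23 nL pinned compound. Grown 24 h at 30 degrees; viability read by BacTiter-Glo luminescence after 5 min.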
NS1 inh: influenza NS1 inhibition; Potency, µM (series often up to 46.1 µM); hit rate 0.4% among 270,000; AID 2326; calls by dose curve; also: actives are rising curves; nearly all actives have a fitted effect of over 50% in size
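Compounds were scored for reversing the slow growth caused by influenza A NS1 in S. cerevisiae, measured by optical density at 600 nm. Assay medium contained 2% galactose at pH 6.0; NS1-free yeast of the same strain were the positive control.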
Pf growth 96h: inhibits malaria parasite growth, 96 h; P. falciparum luciferase reporter growth, 96 h; Potency, µM (top dose mostly 28.7 µM), most hits filed as inhibitors; hit rate 6.9% among 320,000; AID 504834
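P. falciparum expressing integrated firefly luciferase, in erythrocytes at 2% hematocrit, 0.05% parasitemia, incubated with compounds 96 h at 37 C, 5% CO2. Growth inhibition read as loss of luminescence; two-generation exposure targets delayed-death apicoplast inhibitors.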
Each line names hits and unclear results; the compound was inactive in the other large screens. Rows were chosen to be rich in hits. Some 9.5% of all compounds tested hit in one or more screens of this group. Unless noted, calls follow the shape of the dose curve; as a rule, active = well fitted inhibition curve with a large enough effect; inconclusive = small, poorly fitted or top-dose-only effect, or another doubt; inactive = no such curve, though single readings can be large or run the other way.

COc1ccc(C2=NN(C(=O)CSc3cn(C)c4ccccc34)C(c3ccc(OC)cc3)C2)cc1 (stereo not drawn)	Pf growth 48h inconclusive, Pf growth 96h inconclusive
FC(F)(F)c1cnc(Sc2ncn[nH]2)c(Cl)c1	none (no result: NS1 inh)
COc1ccc(-c2cc(C(=O)Nc3ccc(S(=O)(=O)Nc4ncccn4)cc3)c3ccccc3n2)cc1	Pf growth 48h inconclusive, Pf growth 96h inconclusive
O=C(Nc1ccc(Oc2cccc(C(F)(F)F)c2)nc1)c1cccs1	Pf growth 48h 1.7µM, Pf growth 96h inconclusive
CCOC(=O)Cn1nnnc1C(CC)N(Cc1ccccc1)Cc1cc2cc(C)ccc2[nH]c1=O (stereo not drawn)	Pf growth 96h inconclusive (no result: Pf growth 48h)
CCOC(=O)C1=C(C)N=C2SCCC(=O)N2C1c1ccc(C(=O)OC)cc1 (stereo not drawn)	none (no result: Pf growth 48h, Pf growth 96h)
CC1(C(=O)NCCC#N)CCN1C(=O)CC(c1ccccc1)c1ccccc1 (stereo not drawn)	none (no result: SARS PLpro yeast, Pf growth 48h, NS1 inh, Pf growth 96h)
Cc1cccc(NC(=O)COc2coc(CN3CCc4ccccc4C3)cc2=O)c1	Pf growth 48h 8.3µM, Pf growth 96h inconclusive (no result: NS1 inh)
COc1ccc(C2c3c(-c4ccccc4O)n[nH]c3C(=O)N2CCc2ccc(OC)c(OC)c2)cc1 (stereo not drawn)	Pf growth 48h 7.38µM (no result: NS1 inh)
CN(c1ccccc1)S(=O)(=O)c1ccc(C(=O)Nc2nccs2)cc1	Pf growth 96h inconclusive (no result: Pf growth 48h)
CC(C)Oc1ccc(CN2CCC(n3nccc3NC(=O)C3CC3)CC2)cc1	Pf growth 96h inconclusive
Cc1cc(C)c(C)c(OCC(O)CN2CCN(c3ccccn3)CC2)c1 (stereo not drawn)	none
COc1ccc(C(c2nnnn2Cc2ccccc2)N2CCN(c3nc4ccccc4s3)CC2)cc1OC (stereo not drawn)	Pf growth 48h 10.4µM
COc1cccc(-c2nn(C)c3sc(C(=O)N4CCN(c5ccccn5)CC4)cc23)c1	Pf growth 48h inconclusive, Pf growth 96h inconclusive
N#Cc1c(N)nc(SCc2ccncc2)c(C#N)c1-c1cccs1	Pf growth 48h inconclusive, Pf growth 96h inconclusive
COc1ccc(OC)c(CNC(=O)Cc2c(C(=O)O)[nH]c3ccccc23)c1	Pf growth 96h 9.3µM
CCCCc1nc2n[nH]c(N)c2c2c1CSC(C)(C)C2	none (no result: Pf growth 96h)
CC1=C(C(=O)OC(C)C)C(c2ccc(N(C)C)cc2)C2=C(CC(C)(C)CC2=O)N1 (stereo not drawn)	Pf growth 48h inconclusive
CCOC(=O)c1nncc(-c2ccccc2)n1	Pf growth 96h inconclusive (no result: NS1 inh)
Cn1c(=O)c2c(nc(CN3CCN(Cc4ccccc4)CC3)n2Cc2ccc(Cl)cc2)n(C)c1=O	Pf growth 96h 2.6µM (no result: Pf growth 48h)
Cc1[nH]c2ccccc2c1/C=N/Nc1nc(Nc2ccc(F)cc2)nc(N2CCOCC2)n1	Pf growth 48h 4.15µM, Pf growth 96h 2.62µM
Cc1nn2c(N3CCN(c4ccccn4)CC3)cc(C(C)C)nc2c1-c1ccccc1	Pf growth 48h 3.29µM, Pf growth 96h inconclusive
O=C(c1ccccc1Cc1ccccc1)N1CCN(S(=O)(=O)c2ccc(F)cc2)CC1	Pf growth 48h inconclusive, Pf growth 96h inconclusive (no result: NS1 inh)
COc1ccc(N=C2S/C(=C\c3ccc(OC(C)C(=O)O)c(OC)c3)C(=O)N2CCc2c[nH]c3ccccc23)cc1 (stereo not drawn)	Pf growth 48h inconclusive, Pf growth 96h 1.65µM
COc1ccc(C2=Nc3ccc(Br)cc3C(c3ccccc3)N2CC(=O)NN)cc1 (stereo not drawn)	Pf growth 48h 13µM, NS1 inh inconclusive
Brc1ccc(N/N=C(/N=Nc2nn[nH]n2)c2ccccc2)cc1	SARS PLpro yeast inconclusive, Pf growth 48h 3.29µM, Pf growth 96h 1.85µM
Nc1cc(S(N)(=O)=O)ccc1SSc1ccc(S(N)(=O)=O)cc1N	none (no result: SARS PLpro yeast, Pf growth 48h, RE007 growth inh, Pf growth 96h)
Cc1ccc(S(=O)(=O)NC(=O)c2cc(C)n(-c3ccc(N(C)C)cc3)c2C)cc1	Pf growth 48h inconclusive, Pf growth 96h 3.7µM
Cc1sc(NC(=O)c2ccco2)c(C(c2cccnc2)N2CCCC2)c1C (stereo not drawn)	Pf growth 48h 12µM, Pf growth 96h 10µM
COc1ccccc1CN1CCN(Cc2nc(-c3cccs3)no2)CC1	Pf growth 96h 5.86µM
CCCCn1c(=O)[nH]c(=O)c2c1nc(-c1ccc(OC)c(Br)c1)n2CC(C)C	Pf growth 48h inconclusive, Pf growth 96h 2.1µM
COC1CCCN(C(=O)c2ccc3nc(Cc4cccc(Cl)c4)oc3c2)C1 (stereo not drawn)	Pf growth 96h inconclusive
COc1ccc(Cl)cc1NC(=O)CN(C)CC(=O)Nc1ccccc1-c1ccccc1	Pf growth 48h inconclusive, Pf growth 96h 11.7µM (no result: NS1 inh)
CCC(C)(C)NC(=O)C(c1ccccn1)N(C(=O)c1csnn1)c1ccc(C)cc1 (stereo not drawn)	none
CCCS(=O)(=O)NC(=O)C1(C)CCCN(C(=O)COCc2ccccc2)C1 (stereo not drawn)	none (no result: SARS PLpro yeast, Pf growth 48h, NS1 inh, Pf growth 96h)
CCOC(=O)C1=C(C)NC(=S)NC1c1ccc(OCC(=O)N2CCCCCC2)c(OC)c1 (stereo not drawn)	Pf growth 96h inconclusive
O=C(c1ccco1)N1N=C(c2ccccc2)CC1c1ccc2nccnc2c1 (stereo not drawn)	Pf growth 48h inconclusive, Pf growth 96h 7.4µM
CC(C)(C)NC(=O)[C@@H]1CC[C@@H]2[C@@H]3CC[C@@H]4NC(=O)C=C[C@@]4(C)[C@H]3CC[C@]21C	none (no result: SARS PLpro yeast, RE007 growth inh, NS1 inh)
O=C(c1n[nH]c2ccccc12)N1CCCCC1	none (no result: NS1 inh)
CCO[C@@H]1OC(C(=O)NCc2ccccc2)=C[C@H](c2ccc(C(F)(F)F)cc2)[C@H]1CCCO	Pf growth 48h 4.7µM, Pf growth 96h 8.3µM
COc1ccc(N2CCn3c2nc2c3c(=O)n(CCc3ccccc3)c(=O)n2C)c(OC)c1	Pf growth 96h 12µM (no result: RE007 growth inh)
O=C(CN1CCN(C(c2ccccc2)c2ccccc2)CC1)NC(=O)NCc1ccco1	Pf growth 48h 9.3µM, Pf growth 96h 10µM
CC(CC(=O)Nc1ccc(F)cc1)S(=O)(=O)c1ccc2c(c1)NC(=O)CO2 (stereo not drawn)	Pf growth 96h inconclusive
O=C1CSC(c2ccc([N+](=O)[O-])cc2)N1CCN1CCCCC1 (stereo not drawn)	Pf growth 96h inconclusive (no result: NS1 inh)

Screens from PubChem.
